# Assay results from PubChem BioAssay (NCI).
# This is part of a sample that, as a whole, favours compounds with a hit. Of some 79,000 tested, about 15% had one in any assay. A number with no mark means an inactive call. Activity calls are given as the source filed them. Cut-off read from the data, not from the text of the source: active = growth inhibition above about 70%; inactive = the rest.
# Experiments:
# [1] = NCI Yeast Anticancer Drug Screen. Data for the rad52 strain (AID 147);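 note: 0% = growth of vehicle-treated control cultures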; conditions: S. cerevisiae rad52 mutant growth inhibition, stronger effect = higher value
# Procedure, shortened: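 Compounds are applied to a genetically defined yeast strain lacking normal DNA damage repair, and inhibition of growth is expressed relative to cultures given vehicle only.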
# [2] = NCI Yeast Anticancer Drug Screen. Data for the wt1 strain (AID 149);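 note: 0% = growth of vehicle-treated wt1 cultures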; conditions: S. cerevisiae wt1 strain (SPY 50644) growth inhibition, stronger effect = higher value
# Procedure, shortened: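 Compounds are added to wt1 yeast cultures. Growth is then measured. Inhibition is expressed relative to vehicle-treated controls.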
# [3] = NCI Yeast Anticancer Drug Screen. Data for the rad50EPP+ strain (AID 151);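 note: 0% = growth of vehicle-treated control cultures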; conditions: S. cerevisiae rad50 mutant strain, stronger effect = higher value
# Procedure, shortened: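 Compounds were applied to the rad50EPP+ yeast strain, which bears a defined DNA repair alteration, and growth inhibition was determined relative to vehicle-treated cultures.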
# [4] = NCI Yeast Anticancer Drug Screen. Data for the mgt1 strain (AID 153); conditions: S. cerevisiae mgt1 mutant growth inhibition, stronger effect = higher value
# Procedure, shortened: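 Strain: mgt1 yeast, one of a set carrying defined DNA damage repair or cell cycle control alterations. Compound-treated growth compared with vehicle.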
# [5] = NCI Yeast Anticancer Drug Screen. Data for the rad50 strain (AID 155);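 note: 0% = growth of vehicle-only cultures of the same strain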; conditions: S. cerevisiae rad50 strain growth inhibition, stronger effect = higher value
# Procedure, shortened: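 Inhibition values express reduced yeast growth in compound-treated cultures relative to vehicle-treated controls.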
# [6] = NCI Yeast Anticancer Drug Screen. Data for the mec2-1 strain (AID 157); conditions: S. cerevisiae mec2-1 strain, stronger effect = higher value
# Procedure, shortened: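 Strain: mec2-1 (DNA repair/cell cycle alteration). Compound exposure, then growth measured; inhibition expressed relative to vehicle.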
# [7] = NCI Yeast Anticancer Drug Screen. Data for the rad14 strain (AID 159);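 note: 0% = growth of vehicle-treated control cultures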; conditions: S. cerevisiae rad14 strain growth inhibition, stronger effect = higher value
# Procedure, shortened: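 A mutant yeast strain defective in DNA damage repair is treated with compound; inhibition of its growth is scored against untreated, vehicle-exposed cultures.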
# [8] = NCI Yeast Anticancer Drug Screen. Data for the sgs1 mgt1 strain (AID 161);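 note: 0% = growth of cultures given vehicle only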; conditions: S. cerevisiae sgs1 mgt1 strain, stronger effect = higher value
# Procedure, shortened: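 Genetically altered yeast, compound exposure, growth inhibition relative to vehicle.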
# [9] = NCI Yeast Anticancer Drug Screen. Data for the CLN2oe strain (AID 163);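 note: 0% = growth of vehicle-only control cultures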; conditions: S. cerevisiae CLN2oe strain, stronger effect = higher value
# Procedure, shortened: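 Growth of a genetically modified yeast strain is measured after compound exposure and compared with cultures given vehicle alone.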
# [10] = NCI Yeast Anticancer Drug Screen. Data for the cln2 rad14 strain (AID 165);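 note: 0% = growth equal to vehicle treated cultures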; conditions: S. cerevisiae cln2 rad14 strain, stronger effect = higher value
# Procedure, shortened: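 Compounds are applied to the cln2 rad14 yeast strain, and growth is then compared with that of vehicle-treated cultures to give inhibition.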
# [11] = NCI Yeast Anticancer Drug Screen. Data for the bub3 strain (AID 167); conditions: S. cerevisiae bub3 mutant strain, stronger effect = higher value
# Procedure, shortened: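 Steps: expose the mutant yeast strain to compound; grow alongside vehicle-treated cultures; measure growth; express inhibition against the vehicle cultures.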
# [12] = NCI Yeast Anticancer Drug Screen. Data for the wt2 strain (AID 169);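 note: 0% = growth of vehicle-treated yeast cultures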; conditions: S. cerevisiae wt2 strain growth inhibition, stronger effect = higher value
# Procedure, shortened: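 This strain belongs to a panel of yeast strains with defined genetic alterations in DNA damage repair or cell cycle control. Compounds are applied, and growth inhibition is measured against vehicle-treated cultures.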
# [13] = NCI Yeast Anticancer Drug Screen. Data for the mlh1 strain (AID 171);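 note: 0% = growth of vehicle-treated control cultures of the same strain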; conditions: S. cerevisiae mlh1 strain growth inhibition, stronger effect = higher value
# Procedure, shortened: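 Growth of the mutant yeast strain after compound exposure, expressed as inhibition relative to vehicle-only controls.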
# [14] = NCI Yeast Anticancer Drug Screen. Data for the sgs1 strain (AID 173);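 note: 0% = growth of vehicle-only control cultures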; conditions: S. cerevisiae sgs1 mutant, stronger effect = higher value
# Procedure, shortened: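 Growth of a yeast strain bearing a defined genetic alteration is measured after compound treatment. Inhibition is expressed relative to vehicle-only controls.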
# [15] = NCI Yeast Anticancer Drug Screen. Data for the mlh1 rad18 strain (AID 175); conditions: S. cerevisiae mlh1 rad18 strain growth inhibition, stronger effect = higher value
# Procedure, shortened: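 Read-out is yeast growth inhibition, calculated against vehicle-only controls. The compound was applied to a strain engineered with DNA damage repair alterations.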
# [16] = NCI Yeast Anticancer Drug Screen. Data for the rad18 strain (AID 177); conditions: S. cerevisiae rad18 mutant growth inhibition, stronger effect = higher value
# Procedure, shortened: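 Growth of the mutant yeast strain after compound exposure, normalised to vehicle-only cultures.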
# [17] = at 5.0 µM (retest, dose inferred, filed as 0.5)
# [18] = at 50.0 µM (retest, dose inferred, filed as 5.0)
compound,measurement,setting,value
O=[N+]([O-])c1cc(CCl)ccc1CCl,growth inhibition,[1]; at 1.2 µM,6%
same,growth inhibition,[1]; at 3.7 µM,11%
same,growth inhibition,[1]; at 11.0 µM,69%
same,growth inhibition,[1]; at 33.0 µM,95% (active)
same,growth inhibition,[1]; at 100.0 µM,97% (active)
same,growth inhibition,[2]; at 1.2 µM,2%
same,growth inhibition,[2]; at 3.7 µM,8%
same,growth inhibition,[2]; at 11.0 µM,30%
same,growth inhibition,[2]; at 33.0 µM,93% (active)
same,growth inhibition,[2]; at 100.0 µM,97% (active)
same,growth inhibition,[3]; at 1.2 µM,16%
same,growth inhibition,[3]; at 3.7 µM,44%
same,growth inhibition,[3]; at 11.0 µM,89% (active)
same,growth inhibition,[3]; at 33.0 µM,97% (active)
same,growth inhibition,[3]; at 100.0 µM,98% (active)
same,growth inhibition,[4]; at 1.2 µM,4%
same,growth inhibition,[4]; at 3.7 µM,2%
same,growth inhibition,[4]; at 11.0 µM,25%
same,growth inhibition,[4]; at 33.0 µM,90% (active)
same,growth inhibition,[4]; at 100.0 µM,97% (active)
same,growth inhibition,[5]; at 1.2 µM,7%
same,growth inhibition,[5]; at 3.7 µM,20%
same,growth inhibition,[5]; [17],-3%
same,growth inhibition,[5]; at 11.0 µM,84% (active)
same,growth inhibition,[5]; at 33.0 µM,97% (active)
same,growth inhibition,[5]; [18],98% (active)
same,growth inhibition,[5]; at 50.0 µM,99.1% (active)
same,growth inhibition,[5]; at 100.0 µM,97% (active)
same,growth inhibition,[6]; at 1.2 µM,3%
same,growth inhibition,[6]; at 3.7 µM,6%
same,growth inhibition,[6]; [17],-7%
same,growth inhibition,[6]; at 11.0 µM,37%
same,growth inhibition,[6]; at 33.0 µM,93% (active)
same,growth inhibition,[6]; [18],97% (active)
same,growth inhibition,[6]; at 50.0 µM,98.9% (active)
same,growth inhibition,[6]; at 100.0 µM,98% (active)
same,growth inhibition,[7]; at 1.2 µM,8%
same,growth inhibition,[7]; at 3.7 µM,13%
same,growth inhibition,[7]; at 11.0 µM,38%
same,growth inhibition,[7]; at 33.0 µM,95% (active)
same,growth inhibition,[7]; at 100.0 µM,97% (active)
same,growth inhibition,[8]; [17],4%
same,growth inhibition,[8]; [18],98% (active)
same,growth inhibition,[8]; at 50.0 µM,98.5% (active)
same,growth inhibition,[9]; at 1.2 µM,10%
same,growth inhibition,[9]; at 3.7 µM,15%
same,growth inhibition,[9]; at 11.0 µM,48%
same,growth inhibition,[9]; at 33.0 µM,94% (active)
same,growth inhibition,[9]; at 100.0 µM,97% (active)
same,growth inhibition,[10]; [17],57%
same,growth inhibition,[10]; [18],97% (active)
same,growth inhibition,[10]; at 50.0 µM,98.3% (active)
same,growth inhibition,[11]; at 1.2 µM,-18%
same,growth inhibition,[11]; at 3.7 µM,2%
same,growth inhibition,[11]; [17],-17%
same,growth inhibition,[11]; at 11.0 µM,46%
same,growth inhibition,[11]; at 33.0 µM,92% (active)
same,growth inhibition,[11]; [18],97% (active)
same,growth inhibition,[11]; at 50.0 µM,99.4% (active)
same,growth inhibition,[11]; at 100.0 µM,97% (active)
same,growth inhibition,[12]; at 1.2 µM,3%
same,growth inhibition,[12]; at 3.7 µM,15%
same,growth inhibition,[12]; at 11.0 µM,54%
same,growth inhibition,[12]; at 33.0 µM,96% (active)
same,growth inhibition,[12]; at 100.0 µM,99% (active)
same,growth inhibition,[13]; at 1.2 µM,4%
same,growth inhibition,[13]; at 3.7 µM,13%
same,growth inhibition,[13]; at 11.0 µM,58%
same,growth inhibition,[13]; at 33.0 µM,95% (active)
same,growth inhibition,[13]; at 100.0 µM,98% (active)
same,growth inhibition,[14]; at 1.2 µM,11%
same,growth inhibition,[14]; at 3.7 µM,28%
same,growth inhibition,[14]; at 11.0 µM,79% (active)
same,growth inhibition,[14]; at 33.0 µM,96% (active)
same,growth inhibition,[14]; at 100.0 µM,98% (active)
same,growth inhibition,[15]; [17],38%
same,growth inhibition,[15]; [18],99% (active)
same,growth inhibition,[15]; at 50.0 µM,99% (active)
same,growth inhibition,[16]; at 1.2 µM,32%
same,growth inhibition,[16]; at 3.7 µM,66%
same,growth inhibition,[16]; at 11.0 µM,94% (active)
same,growth inhibition,[16]; at 33.0 µM,98% (active)
same,growth inhibition,[16]; at 100.0 µM,97% (active)
CN1Cc2ccccc2/C=C\c2ccccc21,growth inhibition,[1]; at 1.2 µM,-3%
same,growth inhibition,[1]; at 3.7 µM,-4%
same,growth inhibition,[1]; at 11.0 µM,-1%
same,growth inhibition,[1]; at 33.0 µM,25%
same,growth inhibition,[1]; at 100.0 µM,39%
same,growth inhibition,[2]; at 1.2 µM,-3%
same,growth inhibition,[2]; at 3.7 µM,-2%
same,growth inhibition,[2]; at 11.0 µM,-3%
same,growth inhibition,[2]; at 33.0 µM,-4%
same,growth inhibition,[2]; at 100.0 µM,7%
same,growth inhibition,[3]; at 1.2 µM,0%
same,growth inhibition,[3]; at 3.7 µM,9%
same,growth inhibition,[3]; at 11.0 µM,23%
same,growth inhibition,[3]; at 33.0 µM,36%
same,growth inhibition,[3]; at 100.0 µM,71% (active)
same,growth inhibition,[4]; at 1.2 µM,0%
same,growth inhibition,[4]; at 3.7 µM,-3%
same,growth inhibition,[4]; at 11.0 µM,-1%
same,growth inhibition,[4]; at 33.0 µM,7%
same,growth inhibition,[4]; at 100.0 µM,22%
same,growth inhibition,[5]; at 1.2 µM,-6%
same,growth inhibition,[5]; at 3.7 µM,-10%
same,growth inhibition,[5]; [17],-123%
same,growth inhibition,[5]; at 11.0 µM,-1%
same,growth inhibition,[5]; at 33.0 µM,49%
same,growth inhibition,[5]; [18],92% (active)
same,growth inhibition,[5]; at 50.0 µM,24.8%
same,growth inhibition,[5]; at 100.0 µM,64%
same,growth inhibition,[6]; at 1.2 µM,1%
same,growth inhibition,[6]; at 3.7 µM,2%
same,growth inhibition,[6]; [17],-47%
same,growth inhibition,[6]; at 11.0 µM,1%
same,growth inhibition,[6]; at 33.0 µM,1%
same,growth inhibition,[6]; [18],67%
same,growth inhibition,[6]; at 50.0 µM,34.3%
same,growth inhibition,[6]; at 100.0 µM,-3%
same,growth inhibition,[7]; at 1.2 µM,-3%
same,growth inhibition,[7]; at 3.7 µM,-2%
same,growth inhibition,[7]; at 11.0 µM,1%
same,growth inhibition,[7]; at 33.0 µM,14%
same,growth inhibition,[7]; at 100.0 µM,43%
same,growth inhibition,[8]; [17],-57%
same,growth inhibition,[8]; [18],90% (active)
same,growth inhibition,[8]; at 50.0 µM,-5.4%
same,growth inhibition,[9]; at 1.2 µM,0%
same,growth inhibition,[9]; at 3.7 µM,2%
same,growth inhibition,[9]; at 11.0 µM,3%
same,growth inhibition,[9]; at 33.0 µM,2%
same,growth inhibition,[9]; at 100.0 µM,3%
same,growth inhibition,[10]; [17],-57%
same,growth inhibition,[10]; [18],18%
same,growth inhibition,[10]; at 50.0 µM,-30.4%
same,growth inhibition,[11]; at 1.2 µM,-2%
same,growth inhibition,[11]; at 3.7 µM,-1%
same,growth inhibition,[11]; [17],-66%
same,growth inhibition,[11]; at 11.0 µM,1%
same,growth inhibition,[11]; at 33.0 µM,12%
same,growth inhibition,[11]; [18],87% (active)
same,growth inhibition,[11]; at 50.0 µM,-15.8%
same,growth inhibition,[11]; at 100.0 µM,35%
same,growth inhibition,[12]; at 1.2 µM,0%
same,growth inhibition,[12]; at 3.7 µM,1%
same,growth inhibition,[12]; at 11.0 µM,0%
same,growth inhibition,[12]; at 33.0 µM,-4%
same,growth inhibition,[12]; at 100.0 µM,25%
same,growth inhibition,[13]; at 1.2 µM,9%
same,growth inhibition,[13]; at 3.7 µM,1%
same,growth inhibition,[13]; at 11.0 µM,-1%
same,growth inhibition,[13]; at 33.0 µM,-3%
same,growth inhibition,[13]; at 100.0 µM,33%
same,growth inhibition,[14]; at 1.2 µM,2%
same,growth inhibition,[14]; at 3.7 µM,3%
same,growth inhibition,[14]; at 11.0 µM,2%
same,growth inhibition,[14]; at 33.0 µM,23%
same,growth inhibition,[14]; at 100.0 µM,58%
same,growth inhibition,[15]; [17],-109%
same,growth inhibition,[15]; [18],89% (active)
same,growth inhibition,[15]; at 50.0 µM,22.6%
